Arbovirus anti = antivirals against arbovirus infection, primary screen, cell-based, full library, 10K replicate subset; arbovirus infection cell-based antiviral screen; inhibition, % at 10 µM; 200,000 compounds, 0.37% hits; AID 1251, 2008; in the data active = inhibition above about 30%
CHOP inhibitor = inhibitors of CHOP promoter induction, primary screen, cell-based, unfolded protein response, luciferase reporter. 220,000 compounds, 3.8% hits. inhibition, % at 10 µM. AID 2732, 2010. CHO-K1 CHOP-promoter luciferase, tunicamycin-induced, 15-18 h;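 active = compounds that reduced the stress-induced luciferase reporter signal by more than about 70% of percent inhibition, limit read from the data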;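 note: 0% = tunicamycin plus vehicle and 100% = wells without tunicamycin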
Lmaj promast = Leishmania major promastigote growth inhibition, primary screen | Leishmania major promastigotes, resazurin fluorescence viability | inhibition, % at 10 µM | 200,000 compounds, 9% hits; in the data active = inhibition above about 50%;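 note: promastigotes grown with compound for 44 hours at 28 °C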
WT yeast gro inh = growth inhibition of WT strain, primary screen, mitochondrial fusion inhibitor project, WT and mutant strains, chemical genetic. mitochondrial fusion phenotypic screen. inhibition, % at 10 µM. 190,000 compounds, 2.1% hits. AID 1362, 2008; in the data active = inhibition above about 58%; tested in S. cerevisiae
* = called active by the depositor. The list is not random: actives were taken first. Their share in the collection is about 12%.

`O=C(N1CCN(c2ccccc2)CC1)C12CC3CC(CC(C3)C1)C2` gave Arbovirus anti -13, CHOP inhibitor 29, Lmaj promast 95* and WT yeast gro inh 12.
CC1CCC2(CC1)NC(=O)N(Cc1cc(=O)n3ccsc3n1)C2=O (centres undefined) was read as CHOP inhibitor 4.
Screening COP(=O)(OC)c1nc(-c2cccc3ccccc23)oc1NCCc1ccccc1 returned Arbovirus anti -4, CHOP inhibitor 50, Lmaj promast 71* and WT yeast gro inh 2.
CC1CCc2c(sc(NC(=O)Cn3nc(C(=O)O)c4ccccc4c3=O)c2C#N)C1 (centres undefined) was read as CHOP inhibitor 7.
CCOc1ccc(OCCOc2cccc(C(F)(F)F)c2)cc1 was read as Arbovirus anti 3, CHOP inhibitor 35, Lmaj promast -2 and WT yeast gro inh 6.
Cc1cccc(-c2nnc3sc(-c4ccccc4C)nn23)c1 was read as Arbovirus anti -1, CHOP inhibitor 83*, Lmaj promast 39 and WT yeast gro inh 69*.
O=C(OCc1ccc2c(c1)OCO2)c1cccc(S(=O)(=O)N2CCCCC2)c1 was read as Arbovirus anti 8, CHOP inhibitor 37, Lmaj promast 55* and WT yeast gro inh 22.
FC(F)Oc1ccc(NC(=S)N2CCN(Cc3ccccc3)CC2)cc1 was read as Arbovirus anti 15, CHOP inhibitor -13, Lmaj promast 80* and WT yeast gro inh 28.
`COc1ccc(NS(=O)(=O)c2ccc3c(c2)Cc2ccccc2-3)cn1` gave Arbovirus anti 22, CHOP inhibitor 95*, Lmaj promast -7 and WT yeast gro inh 60*.
For COc1ccc(Br)cc1S(=O)(=O)n1ccnc1 the results were Arbovirus anti 0, CHOP inhibitor 15, Lmaj promast 63* and WT yeast gro inh -2.
For O=C(O)CC(NC(=O)C(c1ccccc1)c1ccccc1)c1cccc([N+](=O)[O-])c1 (centres undefined) the results were CHOP inhibitor 12.
Cc1cccc(NC(=O)CSc2nnc(CNC(=O)c3ccc(S(=O)(=O)N(C)C)cc3)n2-c2ccc(F)cc2)c1 was read as Arbovirus anti 0, CHOP inhibitor 19, Lmaj promast -8 and WT yeast gro inh -4.
For COc1cccc(NC(=O)C2C3C=CC(O3)C2C(=O)NCc2cccnc2)c1 (centres undefined) the results were Arbovirus anti -2, CHOP inhibitor -23, Lmaj promast 1 and WT yeast gro inh -2.
Screening S=C(Nc1ccc2c(c1)OCO2)NC1CCN(Cc2ccccc2)CC1 returned Arbovirus anti -12, CHOP inhibitor 10, Lmaj promast 97* and WT yeast gro inh 19.
Screening N#CCOc1nc(N2CCCC2)nc(N2CCCC2)n1 returned Arbovirus anti 8, CHOP inhibitor 7, Lmaj promast 97* and WT yeast gro inh 0.
For CC(=O)Nc1ccc(C2=NN(C)C(=NCc3ccccc3)SC2)cc1 the results were Arbovirus anti -7, CHOP inhibitor -12, Lmaj promast 67* and WT yeast gro inh -2.
Cc1cc(C(=O)N/N=C/c2cc(Br)cc(Br)c2OC(=O)c2ccccc2)n[nH]1 was read as Arbovirus anti -25, CHOP inhibitor 81*, Lmaj promast 81* and WT yeast gro inh -47.
For CC(C)CC(=O)Nc1nnc(CSCc2ccc(F)cc2)s1 the results were CHOP inhibitor 3.
COC(=O)/C=C/c1ccsc1NC(C)=O was read as Arbovirus anti 2, CHOP inhibitor -36, Lmaj promast 2 and WT yeast gro inh -1.
O=C1/C(=C/c2ccccc2)CCCc2ccccc21 was read as Arbovirus anti 0, CHOP inhibitor 89*, Lmaj promast 6 and WT yeast gro inh -19.
Screening O=C(NC(CSSCC(NC(=O)c1ccccc1)C(=O)O)C(=O)O)c1ccccc1 (centres undefined) returned Arbovirus anti 0, CHOP inhibitor 24, Lmaj promast -12 and WT yeast gro inh 5.
Screening COc1ccccc1-n1c(CNc2ccc(F)cc2)nnc1SCC(=O)Nc1cc(C)on1 returned Arbovirus anti -3, CHOP inhibitor -14, Lmaj promast 0 and WT yeast gro inh -14.
For O=C(COC(=O)Cc1ccc(Cl)cc1Cl)Nc1ccccc1OC(F)F the results were Arbovirus anti -1, CHOP inhibitor 42, Lmaj promast -3 and WT yeast gro inh 25.
`Cc1cc(C)cc(OCC(=O)NNC(=O)CCC(=O)NCc2ccccc2)c1` gave Arbovirus anti -8, CHOP inhibitor -12, Lmaj promast -8 and WT yeast gro inh -8.
